To fix the notation:
B1: ENSMUSG00000061578.946|Ksr2 (ssRNA)
RNA: GGGAGUUCUACAGUCCGACGAUCGCUUCGAUAUCCGCAUGCUAAACAAGAAGACUGCAUGUUAACGCUCCUGCCACUGUUGCCCCUUCCUUUACCCUUGGCAGACAUUGCUAAUCAAUCUCAGCACAGUUUCCAACCACAGUCAUAGAACAUUUGCCACAAAGGCCCUGGAUGUGACUAUAUGUGCUGAGAAGGGAAGGUAGUUUUCCCCCAGAAAGUCCCUUCUAAUAAACAUUGAUGACUUUAGAAUCCAUGACUCAGAAUUUUCCAGAGACCCAAUCCCUCGGGGUCCACUUAGUGAUGGCUCUUGCGGUCGCACUAGUGUGGAAUUCUCGGGUGUCAAGG
B2: ENSMUSG00000058297.101|Spock2|105:110 (ssRNA)
RNA: GGGAGUUCUACAGUCCGACGAUCGCUUCGAUAUCCGCAUGCUAAUUUGAUAUGAAAGCCCCACCACGGUCUUGUGGUGAUGAGGCAGGACCUGUACACACAGCAAGGCUUACUAUCCGUCUCCUGACAUCCGAAGAGCUCGUCGCAGCACACACUAAUGGCCCUUGGGCUGCACGUGGUUAAGCAUAGCUGUCUCUGUGGCCCAACACAAAGAGGUAAACUUACUUAAAACACAGGGGUUUUGUUGCUGUUUGUUUUUUGUUAGUUUGUUUGUUGAUAAUUGGAUUGAGGAGUUAAUCCUCUGCUCUUGCGGUCGCACUAGUGUGGAAUUCUCGGGUGUCAAGG
B3: ENSMUSG00000029636.282|Wasf3 (ssRNA)
RNA: GGGAGUUCUACAGUCCGACGAUCGCUUCGAUAUCCGCAUGCUAGCGCCAUGGCCAUCCUGGAGCCUGCGCACACGUGGCCGCUGCUGUGACUCGCUGUCCUUGGUAAUUGGUGAGAGGCUUUUUCUUUCUUUCUCAGUUCUGCUUUUCCACACUGAGACCCACCAUGUUGACAUCAUCCUCGCGACGUUGACAUUUGAGCCUUUUGUUCUGUCUCCCAUGUGCCCUGUAGAACCCAGCACUCAUGUUUGGCAAAACUUUUUUUGGUAAGGUCCUUAUGCUCUCAGGGUGGAGGGAAGACAUUACUCUUGCGGUCGCACUAGUGUGGAAUUCUCGGGUGUCAAGG
B4: ENSMUSG00000058297.560|Spock2 (ssRNA)
RNA: GGGAGUUCUACAGUCCGACGAUCGCUUCGAUAUCCGCAUGCUAACCUGGGGGUGCAAAAGGAGAUUCAAGACAUCCGUACCAAGUCAGGCAGAGCUACCCGCUUCUCAGCCCGUGUCCCACUUAAAACCGUCCGAUGUGUAAUCACUGAGCUUAGAGUUAAACAUUGUGGUCAAGUGCUUGGGUUCCGUCUGUAGAUUUAAGUGCUGACGUUGUAUCUCUCAGUAAUUUUAGAUGUCUUUUAAAAAAUCUGAACAAGUGUUAGACCCGUGUGUGCGUUGGUGGGCACUCAAGCAUCCCGUGGGCUCUUGCGGUCGCACUAGUGUGGAAUUCUCGGGUGUCAAGG
B5: ENSMUSG00000031028.59|Tub|169:181;199:203 (ssRNA)
RNA: GGGAGUUCUACAGUCCGACGAUCGCUUCGAUAUCCGCAUGCUACCCAGUCCUGGGUCAGUCCCCUGCUGCAGUGGUGUUAUCACACCGGAAAGCCUCUUCACCUGGAGGUACAGAGGGAGAGGAAGCACAAGCCUGGCUGCUGUGGCUCAGCCAUCCACUCAGCCUACGAGUCAGAGACAGUGGGUGUCCCGGGAAGCAGGGGUACAGUGACACACACACAUACUACAGGGCACUCAAGCUCAUACUAGAAAAAGCUCUGGUGGUCAGCAGAAAGCACUCCCACUUCAAAAGGGCCCAUUAGGCUCUUGCGGUCGCACUAGUGUGGAAUUCUCGGGUGUCAAGG
B6: ENSMUSG00000034801.92|Sos2 (ssRNA)
RNA: GGGAGUUCUACAGUCCGACGAUCGCUUCGAUAUCCGCAUGCUACAGAGCAAGUCCCAGGACAGCCAGGGCUACACAAAAAAACCUUGUCUCAAAAGUCAAAAUACAAACAAAAGAGAGAAAAGGAAGGAAGGAAAGAAUUUGAAAUAUUAAAAUGCAAAAGCCCUUCACCAUAGCCCCCAGGUGAUCAGCAGCAUUGCUUCCUCGGCUCCCCAGUGCUGCCCUAGGCCAGUAUAAAGACUCUGUAUUGCACUGUAGACUCUGCUAGCAGACGGCACUGAGAGGAGCCAGCGCUCGAGGGCGUUCUCUUGCGGUCGCACUAGUGUGGAAUUCUCGGGUGUCAAGG
B7: ENSMUSG00000090935.132|Synj2bp|162:172 (ssRNA)
RNA: GGGAGUUCUACAGUCCGACGAUCGCUUCGAUAUCCGCAUGCUAUCUCUCUCUCACUCACCAUCUCUGACAUCCUCCCAUAUUCUUUCUCCUCCACAUAGCCAAUACAAGAUUUAAAGUGACUGCUUAUCACCCAAAACCCUGCUAUUCAAAAUCUCCUAUUCUAAUGGAAGAGUACAGGGGUUAUUUGAAGAAAAGCUGUGGUGCACACACACACGGGGAAGCCUUGCUUAGAAUGAAUGAGAAGUUACAUAUUUUACUAGGACUGCCAAUAAAAACUCAGCUAUCAUCCAAAGAGGAAAAGCCUCUUGCGGUCGCACUAGUGUGGAAUUCUCGGGUGUCAAGG
B8: ENSMUSG00000029028.117|Lrrc47 (ssRNA)
RNA: GGGAGUUCUACAGUCCGACGAUCGCUUCGAUAUCCGCAUGCUAGCUCCAAUGUGACUCUCCUGUCUCCUGUCCUCAUGGAUCACUCAGUAACUGCUGGGGAUGUUCUGAAUCAUGUGGCCUGUGGCCGUGCUGGAGAGUCAGGUUGAACGCAGGCAUUCUAUUGAACAGUAUUUAUUUUUCUACAACAUGUUAAUAGAAUUUUUUUUUAAAUCAGCUGUGCAUAGACAGUUGAGAACAUCAUGUUGUGAGUGUAAUCUUCUUAGAGCUUGUUUCCAGGCACCGUGCUGCCGCCAUGCUCCCAGCUCUUGCGGUCGCACUAGUGUGGAAUUCUCGGGUGUCAAGG
B9: ENSMUSG00000029028.162|Lrrc47|217:221 (ssRNA)
RNA: GGGAGUUCUACAGUCCGACGAUCGCUUCGAUAUCCGCAUGCUAGCCUUCCACGGCUGUGCUUGGAACUGUAGUGCUGGUCGUUGUUGGCACAUCUGCGCCUUGGCCAAGGAAGUUAUCUAUGUCCGUGUAGUCCUUUGUAGUCAGACAGAUGCUUCGUGGACUGUGCCUCACACAUGGCCCUGCAGGCUCCAUGUCAGCGUGUCCCACUAUUCAUGUCCCAUCUCUGUGCAUCCUGACUGCGCACAUCCCAUCUCCGCAACACAACGCAUCUGUACCAGCACACAGCUGCCAUCCCUCGAGCCCUCUUGCGGUCGCACUAGUGUGGAAUUCUCGGGUGUCAAGG

The full ranking holds about 9,900 sequences; the median of “r (bound/input frequency ratio)” is about 0.7, and the highest 2% start at about 6.5. This excerpt belongs to a sample that is enriched for the highest values.

For the test, the target named is TDP-43 (Homo sapiens, UniProt Q13148 1-414). The experiment in a line: RNA Bind-n-Seq with designed 260-mer pool; 25 mM Tris-HCl, 150 mM KCl, 3 mM MgCl2, BSA (printed 500 mg/mL), 20 units/mL SUPERase IN; pH not stated; 500 nM RNA pool, 1 h, 4 C; TDP-43 5, 50, 500 nM; high values mean tight binding. As to conditions: protein: recombinant; tags: SBP (GST cleaved off with PreScission; pGEX-GST-SBP). The procedure, abridged: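 Streptavidin beads captured recombinant SBP-tagged TDP-43 at 5, 50 or 500 nM, and the beads were incubated for 1 h at 4 °C with 500 nM of an in vitro-transcribed pool of 260-nt 3′ UTR oligos in 25 mM Tris-HCl, 150 mM KCl, 3 mM MgCl2, BSA and SUPERase IN. After washing, bound RNA was eluted with biotin, reverse transcribed, PCR-amplified and sequenced. Binding is reported as R, the mapped-read-normalized abundance of each oligo in the bound sample divided by its abundance in the input. Two independent protein batches served as duplicates.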
Sequence of TDP-43 (Q13148 whole entry): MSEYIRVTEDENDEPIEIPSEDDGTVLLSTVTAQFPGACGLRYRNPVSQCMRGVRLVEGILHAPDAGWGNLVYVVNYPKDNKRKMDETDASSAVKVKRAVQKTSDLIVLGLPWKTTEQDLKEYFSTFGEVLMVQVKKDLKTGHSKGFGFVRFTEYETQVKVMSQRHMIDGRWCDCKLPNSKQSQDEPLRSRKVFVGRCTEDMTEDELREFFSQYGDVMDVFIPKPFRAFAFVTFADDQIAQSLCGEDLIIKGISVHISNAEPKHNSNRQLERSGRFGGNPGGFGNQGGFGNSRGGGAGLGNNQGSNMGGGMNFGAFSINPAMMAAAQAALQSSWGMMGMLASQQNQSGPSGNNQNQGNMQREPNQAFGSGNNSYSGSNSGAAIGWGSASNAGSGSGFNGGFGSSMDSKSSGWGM
In the case of B1, the binding signal is 0.389 R (bound/input frequency ratio). To B2 belongs 1.12 R (bound/input frequency ratio). Take B3: the binding signal was 0.86 R (bound/input frequency ratio). To B4 belongs 0.604 R (bound/input frequency ratio).

With B5, the binding signal was 0.754 R (bound/input frequency ratio). On to B6, for which the binding signal was 0.552 R (bound/input frequency ratio). Take B7: the binding signal was 0.765 R (bound/input frequency ratio). Consider B8, for which the binding signal was 0.231 R (bound/input frequency ratio).

As to B9, the binding signal is 0.706 R (bound/input frequency ratio).
